16 compounds from PubChem BioAssay can be followed below.

A short description of assay [1]: small molecules captured by biotinylated probe aFSTL3 – biochemical, small-molecule microarray, fluorescence 635/667, stem cell growth factor project, primary screen (AID 1064).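 Further: measures binding of the biotinylated anti-FSTL3 antibody to printed compounds.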 The following applies: higher = more signal.
Assay [2] in a line: binders from COS7 lysate, DM2A8 probe, primary screen, torsin A project, cell lysate, small-molecule microarray, fluorescence 635/667 (AID 1065). Conditions: higher = more signal, COS7 lysate expressing mutant human TOR1A.
Assay [3] is described as follows: small molecules captured by biotinylated probe aFGF2 – biochemical, small-molecule microarray, fluorescence 635/667, stem cell growth factor project, primary screen (AID 1067).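 Further: measures binding of biotinylated aFGF2 protein to printed compounds on slides; z-score merges feature fluorescence and signal-to-noise across triplicate slides.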 Conditions: higher = more signal.
Assay [4] in a line: small molecules captured by biotinylated probe aFGF10 – biochemical, small-molecule microarray, fluorescence 635/667, stem cell growth factor project, primary screen (AID 1071).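 Further: score merges 667 nm spot intensity and signal to noise from triplicate slides.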 The following applies: higher = more signal.
Assay [5] deals with Neurogenic locus notch homolog protein 2 (Homo sapiens) (UniProt Q04721). The experiment in a line: small molecules binding Notch2 protein – biochemical, small-molecule microarray, 635 nm fluorescence, stem cell growth factors, primary screen (AID 1073). The following applies: higher = more signal.
Sequence of Neurogenic locus notch homolog protein 2 (Homo sapiens) (Q04721 whole entry, looked up, canonical isoform): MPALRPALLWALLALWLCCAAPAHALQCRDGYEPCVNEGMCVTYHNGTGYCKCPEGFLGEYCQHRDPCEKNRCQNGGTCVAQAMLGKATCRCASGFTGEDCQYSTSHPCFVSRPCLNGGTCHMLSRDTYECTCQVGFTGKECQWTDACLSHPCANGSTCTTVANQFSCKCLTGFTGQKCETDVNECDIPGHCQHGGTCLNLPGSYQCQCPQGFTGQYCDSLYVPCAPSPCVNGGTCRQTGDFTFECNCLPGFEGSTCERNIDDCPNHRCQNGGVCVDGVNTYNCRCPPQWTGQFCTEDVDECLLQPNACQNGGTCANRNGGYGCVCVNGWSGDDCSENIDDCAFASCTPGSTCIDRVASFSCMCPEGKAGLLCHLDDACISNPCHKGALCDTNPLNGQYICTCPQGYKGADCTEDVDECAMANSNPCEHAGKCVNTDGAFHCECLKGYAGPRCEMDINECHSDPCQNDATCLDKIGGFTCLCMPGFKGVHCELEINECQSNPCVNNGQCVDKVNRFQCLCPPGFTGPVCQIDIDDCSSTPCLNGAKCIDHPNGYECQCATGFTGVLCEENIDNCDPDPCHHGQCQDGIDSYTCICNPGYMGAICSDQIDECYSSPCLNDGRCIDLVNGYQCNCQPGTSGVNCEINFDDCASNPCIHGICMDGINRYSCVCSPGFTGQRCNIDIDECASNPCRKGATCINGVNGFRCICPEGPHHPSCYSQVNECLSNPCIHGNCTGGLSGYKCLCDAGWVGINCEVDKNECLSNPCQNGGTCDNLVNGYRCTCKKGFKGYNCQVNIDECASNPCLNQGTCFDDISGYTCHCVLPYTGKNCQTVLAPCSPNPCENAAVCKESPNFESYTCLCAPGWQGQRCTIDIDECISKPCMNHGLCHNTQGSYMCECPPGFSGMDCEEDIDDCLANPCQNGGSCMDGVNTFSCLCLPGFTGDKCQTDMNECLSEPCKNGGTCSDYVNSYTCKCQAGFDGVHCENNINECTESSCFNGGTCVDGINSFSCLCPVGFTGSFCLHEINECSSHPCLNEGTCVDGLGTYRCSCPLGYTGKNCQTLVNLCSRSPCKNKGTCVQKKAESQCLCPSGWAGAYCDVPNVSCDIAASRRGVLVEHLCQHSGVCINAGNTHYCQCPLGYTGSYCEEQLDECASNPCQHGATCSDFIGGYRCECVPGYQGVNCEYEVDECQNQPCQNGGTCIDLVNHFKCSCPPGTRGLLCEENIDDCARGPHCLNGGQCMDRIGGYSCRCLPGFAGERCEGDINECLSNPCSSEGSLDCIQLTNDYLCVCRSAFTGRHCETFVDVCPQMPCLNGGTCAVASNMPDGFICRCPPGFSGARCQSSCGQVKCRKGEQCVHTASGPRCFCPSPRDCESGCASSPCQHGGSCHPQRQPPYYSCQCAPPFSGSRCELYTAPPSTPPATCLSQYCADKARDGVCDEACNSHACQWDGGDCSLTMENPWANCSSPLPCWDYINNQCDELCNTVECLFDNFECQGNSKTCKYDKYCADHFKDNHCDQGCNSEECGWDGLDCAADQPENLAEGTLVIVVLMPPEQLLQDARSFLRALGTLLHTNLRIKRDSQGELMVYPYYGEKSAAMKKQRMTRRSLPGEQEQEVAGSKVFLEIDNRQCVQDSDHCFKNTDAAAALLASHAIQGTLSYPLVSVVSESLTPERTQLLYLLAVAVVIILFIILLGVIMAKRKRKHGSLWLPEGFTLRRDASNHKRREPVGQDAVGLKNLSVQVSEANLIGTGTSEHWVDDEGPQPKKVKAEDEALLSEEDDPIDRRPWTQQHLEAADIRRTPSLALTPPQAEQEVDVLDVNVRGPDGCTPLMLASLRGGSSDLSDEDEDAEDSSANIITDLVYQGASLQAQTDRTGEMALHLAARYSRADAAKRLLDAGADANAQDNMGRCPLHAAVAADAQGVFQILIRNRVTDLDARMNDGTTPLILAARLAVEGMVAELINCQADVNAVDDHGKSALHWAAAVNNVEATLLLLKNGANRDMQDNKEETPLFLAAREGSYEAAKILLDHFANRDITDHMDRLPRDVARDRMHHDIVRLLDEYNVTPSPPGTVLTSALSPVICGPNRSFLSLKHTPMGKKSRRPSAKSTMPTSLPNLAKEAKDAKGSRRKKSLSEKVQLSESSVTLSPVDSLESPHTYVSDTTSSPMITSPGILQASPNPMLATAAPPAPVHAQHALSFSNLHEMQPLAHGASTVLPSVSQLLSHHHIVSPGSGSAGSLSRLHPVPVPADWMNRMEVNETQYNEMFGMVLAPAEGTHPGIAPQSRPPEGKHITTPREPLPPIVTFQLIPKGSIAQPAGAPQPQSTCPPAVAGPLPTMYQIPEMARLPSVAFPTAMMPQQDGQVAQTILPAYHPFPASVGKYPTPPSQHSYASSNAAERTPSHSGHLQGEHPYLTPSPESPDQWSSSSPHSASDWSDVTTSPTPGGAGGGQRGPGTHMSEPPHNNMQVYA
The target of assay [6] is Pro-neuregulin-1, membrane-bound isoform (Homo sapiens) (UniProt Q02297). The experiment in a line: small molecules binding neuregulin-1 protein – biochemical, small-molecule microarray, fluorescence 635/667, psychiatric disease protein project, primary screen (AID 1075).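 Further: score combines 667 nm spot fluorescence with signal to noise.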 The following applies: NRG1 binding, 635 nm fluorescence, higher = more signal.
Sequence of Pro-neuregulin-1, membrane-bound isoform (Homo sapiens) (Q02297 whole entry, looked up, the tested form may be a part, canonical isoform): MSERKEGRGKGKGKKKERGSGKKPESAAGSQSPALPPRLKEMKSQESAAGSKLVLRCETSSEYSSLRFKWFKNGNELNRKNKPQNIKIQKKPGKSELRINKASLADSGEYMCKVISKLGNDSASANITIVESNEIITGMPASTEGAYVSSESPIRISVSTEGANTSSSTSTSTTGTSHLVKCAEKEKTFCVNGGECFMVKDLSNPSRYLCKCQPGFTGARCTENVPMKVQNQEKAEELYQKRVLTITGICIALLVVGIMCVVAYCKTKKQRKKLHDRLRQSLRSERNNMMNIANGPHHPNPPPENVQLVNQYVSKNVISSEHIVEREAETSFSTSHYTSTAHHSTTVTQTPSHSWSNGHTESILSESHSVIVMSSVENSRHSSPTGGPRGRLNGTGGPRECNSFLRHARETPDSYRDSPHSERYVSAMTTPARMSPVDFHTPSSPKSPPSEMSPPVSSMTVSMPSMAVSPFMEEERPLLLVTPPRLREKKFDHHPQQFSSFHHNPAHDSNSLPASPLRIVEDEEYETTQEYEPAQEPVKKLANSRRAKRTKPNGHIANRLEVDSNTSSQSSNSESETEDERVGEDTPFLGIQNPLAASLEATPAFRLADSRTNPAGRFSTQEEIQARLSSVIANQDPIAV
In assay [7] the test system is Neuregulin-1 EGF-like domain. The experiment in a line: small molecules binding NRG1 EGF domain – biochemical, small-molecule microarray, 635 nm fluorescence, primary screen (AID 1081).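 Further: binding of the protein to compounds printed on small-molecule microarray slides.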 Conditions: higher = more signal.
Assay [8] in a line: FRG1 expression reporter modulators in myotubes – cell-based, C2C12 myotubes, firefly/Renilla luciferase, luminescence, FRG1 inhibition for FSHD, primary screen (AID 1084). Conditions: FRG1 promoter luciferase, higher = more signal, called active from +8 up or from −8 down.
A short description of assay [9]: small molecules captured by biotinylated probe aFST – biochemical, small-molecule microarray, fluorescence 635/667, stem cell growth factor project, primary screen (AID 1086).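 Further: score merges 667 nm fluorescence with signal-to-noise of each printed compound spot.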 The following applies: higher = more signal.
A short description of assay [10]: binders of probe aHhip on microarray, primary screen, stem cell growth factor project, biochemical, small-molecule microarray, fluorescence 635/667 (AID 1087).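 Further: score merges spot fluorescence at 667nm with spot signal to noise ratio.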 Conditions: higher = more signal.

Active and inactive are the calls of the source.

As for `C[N+](C)(C)CCCC[C@@H]1NC(=O)[C@@H]2C[C@H](C(=O)O)[C@H](c3cccc(OCCO)c3)N2C1=O`, the composite z-score is 0.846 in assay [1]; 0.0439 in assay [2]; -0.179 in assay [3]; -0.372 in assay [4]; -0.821 in [5]; -0.0567 in [6]. The values for the composite z-score in assay [7], in assay [9] and in assay [10] were 1.1, -0.184 and -0.245, respectively. Moreover, the z-score in [8] is -0.112 (inactive).

On to `[N-]=[N+]=Nc1ccccc1C[C@]1(C(=O)NCCN2CCOCC2)N=C(c2ccc(OCCCO)cc2)O[C@H]1c1ccccc1N=[N+]=[N-]`, for which the composite z-score in [1] was -0.195; in assay [2], -0.354; in [3], 0.125; in [4], 0.763; in [5], 1.64; in assay [6], 1.59. Also, the values for the composite z-score in [7], in assay [9] and in [10] were 1.33, 0.839 and 0.113, respectively. For the same compound, the z-score in assay [8] was -0.344 (inactive).

As for `NC(=O)NCC#Cc1ccc2c(c1)[C@]1(C(=O)N2)[C@H](c2ccc(OCCO)cc2)N2[C@H](c3ccccc3)[C@H](c3ccccc3)OC(=O)[C@H]2[C@@H]1C(=O)N1CCCCCCC1`, the composite z-score in assay [1] was 3.57; in assay [2] it was 0.48; in [3] it was 0.943; in assay [4] it was 1.2; in [5], 1.53; in [6], 1.74. Besides, the results for the composite z-score in assay [7], in assay [9] and in assay [10] were 0.955, 3.04 and 3.79, respectively. The z-score in assay [8] is -0.154 (inactive).

As for `CCCCC=C[C@@H](NC(=O)CCc1ccccc1)c1ccccc1`, the composite z-score was found to be 0.0413 in assay [1]; 1.04 in assay [2]; 0.0601 in assay [3]; 0.404 in [4]; 1.11 in assay [5]; 1.23 in assay [6]. The figures for the composite z-score in assay [7], in assay [9] and in [10] were 1.24, 0.843 and 0.316, respectively. In addition, the z-score in [8] is -1.42 (inactive).

With `COC(=O)[C@]1(Cc2ccccc2CN=[N+]=[N-])N=C(c2ccc(OCCCO)cc2)O[C@@H]1c1ccccc1CN=[N+]=[N-]`, the composite z-score in [1] is 0.409; in [2], -0.119; in assay [3] it was -0.087; in [4], 0.013; in [5], -0.443; in [6] it was 0.726. Besides, the composite z-score was 1.28 in [7], -0.117 in [9] and -0.0994 in [10]. The z-score in [8] is -0.904 (inactive).

For `COc1ccc(C#Cc2ccc3c(c2)[C@]2(C(=O)N3)[C@H](C(N)=O)[C@H]3C(=O)O[C@H](c4ccccc4)[C@H](c4ccccc4)N3[C@@H]2c2ccc(O)cc2)cc1`, the composite z-score in assay [1] is -0.302; in assay [2], 1.1; in assay [3], -0.0183; in [4], 0.665; in [5] it was 0.477; in assay [6], 1.57. Also, the composite z-score in [7] is 1.38; in assay [9] it was 0.722; in assay [10], -0.0581. For the same compound, the z-score in assay [8] was -0.891 (inactive).

Take `COCC1=C([C@H](O)CCc2ccccc2)[C@H](CO)[C@@H]2C(=O)N(C)C(=O)[C@@H]2C1`: the composite z-score was -0.479 in assay [1]; 0.24 in assay [2]; -0.235 in assay [3]; 0.367 in [4]; 0.396 in assay [5]; 0.378 in assay [6]. Besides, the composite z-score is 0.15 in assay [7], -0.0346 in assay [9] and -0.226 in [10]. Besides, the z-score in [8] was -2.22 (inactive).

As for `CC(C)NC(=O)[C@@]1(Cc2ccccc2I)c2ccccc2C(=O)N(Cc2ccccc2C(F)(F)F)[C@H]1c1ccc(CO)cc1`, the composite z-score is 0.695 in [1]; 0.44 in assay [2]; -0.0316 in assay [3]; -0.0029 in [4]; 0.234 in assay [5]; 1.71 in assay [6]. Moreover, the values for the composite z-score in assay [7], in assay [9] and in assay [10] were 1.21, 0.0674 and 0.533, respectively. Also, the z-score in assay [8] was -2.61 (inactive).

For `CCOC(=O)C1=CCC(c2cccc(Cl)c2)O1` (stereo not given), the composite z-score was -0.267 in [1]; 0.491 in assay [2]; -0.0036 in assay [3]; 0.0428 in assay [4]; 0.105 in assay [5]; 1.06 in assay [6]. For the same compound, the composite z-score was 0.575 in assay [7], 0.0826 in assay [9] and -0.131 in assay [10]. Moreover, the z-score in assay [8] was -0.242 (inactive).

With `OCc1ccc(-c2cc[n+](Cc3cccc(OC(F)(F)F)c3)cc2)cc1`, the composite z-score in [1] was 0.253; in assay [2], 0.502; in assay [3], -0.0887; in assay [4], -0.0076; in assay [5], 1.4; in [6], 1.48. For the same compound, the composite z-score is 0.946 in [7], 0.597 in assay [9] and -0.0994 in assay [10]. The z-score in assay [8] is 1.41 (inactive).

`COC(=O)[C@@]1(Cc2ccccc2)[C@H]2c3cc(C(=O)N4CCCC4)n(Cc4ccccc4)c3C[C@H]2CN1C(=O)c1ccccc1`: the composite z-score in [1] was 0.425; in [2], -0.463; in assay [3], 0.113; in assay [4], 0.742; in assay [5] it was 1.69; in assay [6], 1.6. The composite z-score was 1.01 in [7], 1.54 in [9] and -0.135 in [10]. In addition, the z-score in assay [8] is -1.15 (inactive).

Take `O=C1O[C@H](c2ccccc2)[C@H](c2ccccc2)N2[C@H]1[C@@H](C(=O)N1CCN(c3ncccn3)CC1)[C@]1(C(=O)Nc3ccc(C#CCCO)cc31)[C@H]2c1ccccc1OCCO`: the composite z-score in [1] was -0.301; in assay [2] it was 0.851; in [3], 0.0002; in [4], 0.931; in assay [5] it was 1.33; in assay [6], 1.64. Besides, the composite z-score in [7] worked out at 0.965; in assay [9] it was 0.312; in assay [10] it was 0.0219. The z-score in assay [8] was -0.363 (inactive).

With `CCCC[C@@H](O)C1=C(COc2ccccc2)Cn2c(=O)n(-c3ccccc3)c(=O)n2[C@H]1CO`, the composite z-score in assay [1] was -0.353; in [2], -0.0302; in assay [3], -0.118; in [4], 0.0467; in assay [5], -0.239; in assay [6], -0.21. The composite z-score in assay [7] is -0.851; in [9] it was -0.512; in assay [10], 0.0274. The z-score in [8] was -1.83 (inactive).

For the compound `CCCC=C(CCC)[C@@H](NS(=O)(=O)c1ccccc1)c1ccc(C(F)(F)F)cc1`, the composite z-score in assay [1] is -0.201; in assay [2], 0.322; in assay [3], 0.174; in [4], 0.96; in assay [5], 1.55; in [6] it was 1.52. Moreover, the composite z-score in assay [7] was 1.13; in assay [9] it was 1.05; in [10], 0.28. Also, the z-score in [8] is -2.28 (inactive).

On to `C[C@]12C(=O)N(CCCCCO)[C@@H]3C(=O)N(c4ccc(Cl)cc4)CC=CC31O[C@@H]1/C=C\CCCOC(=O)C12` (stereo not given in full), for which the composite z-score was 0.302 in assay [1]; -1.54 in [2]; -0.221 in assay [3]; -1.14 in assay [4]; -0.76 in [5]; -0.254 in assay [6]. The values for the composite z-score in assay [7], in [9] and in [10] were 0.655, -0.733 and -0.28, respectively. Besides, the z-score in assay [8] was 0.803 (inactive).

Consider `CC(C)NC(=O)[C@@H]1c2ccccc2C(=O)N(Cc2cc(C(F)(F)F)cc(C(F)(F)F)c2)[C@H]1c1ccc(CO)cc1`, for which the composite z-score in assay [1] is 0.27; in assay [2], 0.255; in assay [3], 0.0032; in assay [4], -0.0264; in assay [5], 0.805; in [6], 0.104. Also, the composite z-score in [7] is 0.663; in assay [9] it was 0.619; in assay [10] it was 0.0596. In addition, in assay [8], the z-score was 0.306 (inactive).
